Over roughly 35,000 sequences, “fluorescence intensity (a.u.)” has its median near 10,000; the highest 2% begin near 52,000. The sample as a whole holds a higher share of the highest values than the screen did.
target: T1, OsWOX13 (Oryza sativa, UniProt Q5QMM3 1-267); test: protein-binding microarray (RPBM); PBS, 2% BSA, 51.3 ng/ul salmon testes DNA, 50 uM zinc acetate, 200 nM TF, 25 C, 1 h; high values mean tight binding; settings: protein: recombinant; tags: N-terminal polyhistidine and DsRed monomer fusion (pET32a); label: CyDye5-dUTP incorporated in the synthesized complementary strand; 3' TTTTT single-stranded linker to array surface; dsDNA, one strand shown
T1 sequence: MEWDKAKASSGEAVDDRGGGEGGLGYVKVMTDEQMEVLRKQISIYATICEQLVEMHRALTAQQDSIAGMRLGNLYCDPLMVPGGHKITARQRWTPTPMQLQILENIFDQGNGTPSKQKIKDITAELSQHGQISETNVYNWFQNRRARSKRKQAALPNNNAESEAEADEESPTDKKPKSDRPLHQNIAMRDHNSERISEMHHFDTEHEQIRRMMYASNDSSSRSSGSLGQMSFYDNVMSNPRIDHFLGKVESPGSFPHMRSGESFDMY
Summary of the method: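 In PBS with 2% BSA, salmon testes DNA and 50 µM zinc acetate, 200 nM protein was incubated on a custom Agilent array at 25 °C for 1 h and then washed off. The array had been made double-stranded by primer extension with Cy5-dUTP and blocked with 2% BSA. The proteins were transcription factors fused N-terminally to polyhistidine and DsRed, expressed in E. coli BL21-CodonPlus and purified on Ni–NTA. The binding signal is per-feature fluorescence intensity (arbitrary units) from an Axon 4000B scanner.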

Going from “GCATGTTGATTATACCAGTAAGTTTCACGCACGCACACCGCGGAGTCACCTAGTGCAG” to “ACATGTTAATTTTAACATTGACTAATAGTAAGTAGTGAGCCGGAGTCACCTAGTGCAG”, the binding signal rises from 13000 fluorescence intensity (a.u.) to 25000 fluorescence intensity (a.u.).

Compared with “AAAGGGATGAGATTGAAGCAATTCCCGTGACTAGAAAACGCGGAGTCACCTAGTGCAG”, “AAATTTAAATTTGAAGTTGATTTTAAGATATTTTCAACGTCGGAGTCACCTAGTGCAG” is higher in binding signal: 3320 fluorescence intensity (a.u.) for the first, 21000 fluorescence intensity (a.u.) for the second.

Going from “TTAGTTTATACTCAATTAATCATTCGCTAATGGCTTACCTCGGAGTCACCTAGTGCAG” to “ACTGATAGAATTAGCTCTATGCATAATGCATGGCTGTCTCCGGAGTCACCTAGTGCAG”, the binding signal rises from 5920 fluorescence intensity (a.u.) to 34300 fluorescence intensity (a.u.).

Going from “AAAGATTGAAACTCTGAACATTTAGGACAACGAACATCATCGGAGTCACCTAGTGCAG” to “CAAACAAGCCAGCTCAATCAATCATCGAGCTAGCTGAGCTCGGAGTCACCTAGTGCAG”, the binding signal falls from 14000 fluorescence intensity (a.u.) to 8080 fluorescence intensity (a.u.).

Going from “CTCTGTAACTATATAATTTCGTGCCAGATCGAAACTATGTCGGAGTCACCTAGTGCAG” to “GGTGTGTTTATAATTAATATACAGATTGTGTCACATTGTTCGGAGTCACCTAGTGCAG”, the binding signal rises from 4040 fluorescence intensity (a.u.) to 8600 fluorescence intensity (a.u.).

First: ATATTTGATTAGATCGGTAATGGATGGCTATAACGTATGCCGGAGTCACCTAGTGCAG
Second: TTTATGATTATATTCGTAATGCTACATAATTTGATATGATCGGAGTCACCTAGTGCAG
The binding signal of the first is higher: 58500 fluorescence intensity (a.u.) for the first, 28100 fluorescence intensity (a.u.) for the second.

First: CAACTATTATATAAATTGGCTATTATATTAGCTATAGATGCGGAGTCACCTAGTGCAG
Second: TATATATGAGCTATTAGATTGGCTATGGATGAATTGGAGCCGGAGTCACCTAGTGCAG
The binding signal of the first is higher: 11400 fluorescence intensity (a.u.) for the first, 4900 fluorescence intensity (a.u.) for the second.

Compared with “GTCAATCATTGTTCTATGAGCTAGATGATAAAGATGACAACGGAGTCACCTAGTGCAG”, “TCAAGCTGCTAATCAATTGATATCAACTATATTATGGAAACGGAGTCACCTAGTGCAG” is higher in binding signal: 8180 fluorescence intensity (a.u.) for the first, 14600 fluorescence intensity (a.u.) for the second.

Going from “TTATATTAATTGGCTATTAGATTAGCTATAGATAAATTGGCGGAGTCACCTAGTGCAG” to “AATAAAATAATAATTATATAATTTTAGTAAGATAATTGAACGGAGTCACCTAGTGCAG”, the binding signal falls from 60400 fluorescence intensity (a.u.) to 19200 fluorescence intensity (a.u.).

Compared with “AGATAATTAAGTATTTTACGTAAAATAAGATAGTATTAATCGGAGTCACCTAGTGCAG”, “GATAAATTGACAATATTACCAAAATTTTAGTAAGATTGGCCGGAGTCACCTAGTGCAG” is higher in binding signal: 5240 fluorescence intensity (a.u.) for the first, 64900 fluorescence intensity (a.u.) for the second.

First: GAGCTATTAGATTGGCTATAGATAAATTAGAGCTAGTAGTCGGAGTCACCTAGTGCAG
Second: ATGATTGATCGATCATCAAGCTAAAGATAATGCTATGCAACGGAGTCACCTAGTGCAG
The binding signal of the first is lower: 31600 fluorescence intensity (a.u.) for the first, 55100 fluorescence intensity (a.u.) for the second.

Compared with “ATCACACCCTAAATTGACTGTATTTGTGCTGAATTTTACACGGAGTCACCTAGTGCAG”, “CAGCCGGATTGATTGCGTAGCTGTGTGCAAGGCTGGGCGACGGAGTCACCTAGTGCAG” is higher in binding signal: 12300 fluorescence intensity (a.u.) for the first, 35900 fluorescence intensity (a.u.) for the second.

Compared with “TGGTTAATTTAGCTTCTCCCCTTTCTCGTGTCCTTAGATTCGGAGTCACCTAGTGCAG”, “ATAAAATTAAAGTAAATGTGATACAAACGTGGCATGTTTGCGGAGTCACCTAGTGCAG” is lower in binding signal: 10200 fluorescence intensity (a.u.) for the first, 8490 fluorescence intensity (a.u.) for the second.

Going from “AGACTAATTGAAGCTAGGATATATGATGCAAGGAGAGAGGCGGAGTCACCTAGTGCAG” to “ACCTTAAATTTGTAGTTGATTTTAGGGTTTTCTCATTGAACGGAGTCACCTAGTGCAG”, the binding signal falls from 29500 fluorescence intensity (a.u.) to 27700 fluorescence intensity (a.u.).

Compared with “ATAATAGATTTGGTCAAAATTTATCGAAAACCGATCGAAACGGAGTCACCTAGTGCAG”, “AAATTAAATAACATGTGATTATGGCATACTGTAAGTAGTACGGAGTCACCTAGTGCAG” is lower in binding signal: 13200 fluorescence intensity (a.u.) for the first, 12000 fluorescence intensity (a.u.) for the second.

First: ACCAAATTAATTTATTAAACATAAAATTGAATATATTTTGCGGAGTCACCTAGTGCAG
Second: ATAAATGGGCTATTAGATTGACTATAAATGATTTGGAGCCCGGAGTCACCTAGTGCAG
The binding signal of the first is lower: 46500 fluorescence intensity (a.u.) for the first, 57100 fluorescence intensity (a.u.) for the second.

First: TATGAATTGGCTATTAAATTGACTATAAATGATTTAGAGCCGGAGTCACCTAGTGCAG
Second: ATGGACTATTAAATTGACTATAAATGATTTGGAGCTAGTACGGAGTCACCTAGTGCAG
The binding signal of the first is higher: 37200 fluorescence intensity (a.u.) for the first, 22200 fluorescence intensity (a.u.) for the second.

Compared with “GAGACCATATCATTGATAGATACATGCATGCATCCTACTACGGAGTCACCTAGTGCAG”, “AAGACTAAAGGCTCAATTGATTGGACGGGAGATATGAAAACGGAGTCACCTAGTGCAG” is higher in binding signal: 7660 fluorescence intensity (a.u.) for the first, 9490 fluorescence intensity (a.u.) for the second.

Going from “ATATGATATTTGTCCATCTTAATTGCTTATAAGCTGTATACGGAGTCACCTAGTGCAG” to “GTCCGTAATTGATCATATTTATCATTTAAATTACTCAGTGCGGAGTCACCTAGTGCAG”, the binding signal rises from 5090 fluorescence intensity (a.u.) to 61900 fluorescence intensity (a.u.).

Going from “TAATAAATTTGACTAGTTATTCAACTTTGACATAAAATCCCGGAGTCACCTAGTGCAG” to “ACCGTAACCTGATTGATAATTTACTGATTTACTCATTGTTCGGAGTCACCTAGTGCAG”, the binding signal rises from 11500 fluorescence intensity (a.u.) to 64700 fluorescence intensity (a.u.).

Going from “ATTTTGGTTTCTGTTATTGACAAAACAACTCACTCATTCCCGGAGTCACCTAGTGCAG” to “GTAATTGACAACTGACAACCGACAGTTATTGACTCATTCCCGGAGTCACCTAGTGCAG”, the binding signal rises from 3480 fluorescence intensity (a.u.) to 54900 fluorescence intensity (a.u.).

First: ATTTATGTAATTATCATTTATTTTATTGTAAATTTATTTACGGAGTCACCTAGTGCAG
Second: TTGTTGATAACCGATAATTTGGTAAATTATTGATTTTATTCGGAGTCACCTAGTGCAG
The binding signal of the first is lower: 16300 fluorescence intensity (a.u.) for the first, 19900 fluorescence intensity (a.u.) for the second.

Source: paper PMC7819943, “Rice protein-binding microarrays: a tool to detect cis-acting elements near promoter regions in rice”
